This is one part of a sample in which hits are shown more often than they occur.
Cruzain noTriton – cruzain (T. cruzi) inhibition without detergent; P25779; purified cruzain, Z-FR-AMC fluorescence, no detergent; Potency, µM, inactives show max response, negative = inhibition, most hits filed as inhibitors; 200,000 compounds, 2.3% hits; AID 1476;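 also: potency is read from the fitted curve at half-maximal effect; plate controls were enzyme without inhibitor for no effect and buffer without enzyme for full effect; nearly all actives have a fitted effect of over 40% in size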
Target sequence (P25779 123-467 limits assumed): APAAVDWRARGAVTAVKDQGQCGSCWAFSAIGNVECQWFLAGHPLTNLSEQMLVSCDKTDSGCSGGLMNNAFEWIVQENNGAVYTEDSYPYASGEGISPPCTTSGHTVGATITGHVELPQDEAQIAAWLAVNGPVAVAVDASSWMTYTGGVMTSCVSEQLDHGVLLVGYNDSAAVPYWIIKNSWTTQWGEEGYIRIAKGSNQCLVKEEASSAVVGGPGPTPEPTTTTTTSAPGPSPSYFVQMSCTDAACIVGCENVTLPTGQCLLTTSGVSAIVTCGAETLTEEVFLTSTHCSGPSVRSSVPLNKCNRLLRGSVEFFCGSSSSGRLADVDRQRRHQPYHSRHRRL
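Detergent-free condition (0.00005% Triton X-100) in acetate buffer pH 5.5 with DTT. 1.5 nM enzyme and compound were pre-mixed 15 min, then 2 uM Z-FR-AMC substrate added; reaction progress from fluorescence change between first and third reads (60 s).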
Cruzain Triton – cruzain (T. cruzi) inhibition with detergent; AID 1478; purified cruzain, Z-FR-AMC fluorescence, 0.01% Triton; 200,000 compounds, 0.43% hits; P25779; Potency, µM, for the others: max response, negative = inhibition, hits mostly inhibitors;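 also: potency is read from the fitted curve at half-maximal effect; plate controls were neutral wells for no effect and buffer without enzyme for full effect; nearly all actives have a fitted effect of over 40% in size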
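Read-out: AMC fluorescence (360 nm excitation, 450 nm emission), four reads over 2 min, first-to-third difference used. Conditions: cruzain 1.5 nM, Z-FR-AMC 2 uM, pH 5.5 acetate, 5 mM DTT, 0.01% Triton X-100.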
NS1 function inh – inhibitors of influenza NS1 protein function. Potency, µM (titrated, usually from 46.1 µM), for the others: at the highest dose activity, positive = more growth. 270,000 compounds, 0.4% hits; calls by dose curve; also: potency is read from the fitted curve at half-maximal effect; actives are rising curves; nearly all actives have a fitted effect of over 50% in size
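S. cerevisiae expressing influenza A NS1, grown in glucose, washed, then diluted 1:100 into pH 6.0 -URA galactose medium with 23 nl compound. Growth recovery read as OD600; NS1-free strain serves as control.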
NS1 inh valid – influenza NS1 function inhibition validation; shares compounds with NS1 function inh; influenza NS1 function cell assay, 15-point titration; activity change, negative = inhibition, % at 32.9 µM; 1,400 tested, under 10 active; AID 492980; calls by dose curve; also: 0% is about no effect
PR8 titer – reduces influenza A/PR/8/34 replication in MDCK cells. AID 504647. shares compounds with NS1 function inh. MDCK infected influenza A/PR/8/34, virus titer TCID50; hits give low values. 95 compounds, 30% hits. virus titer (log TCID50), log10 TCID50 at 5 µM; call rule not given here
The depositor's hits bear a star; u = inconclusive; x = not tested or not shown. Unless noted, calls follow the shape of the dose curve; as a rule, active = well fitted curve in the direction sought with a large enough effect; inconclusive = small, poorly fitted or top-dose-only effect, or another doubt; inactive = no such curve, though single readings can be large; an effect the other way counts as inactive or inconclusive.

SMILES | Cruzain noTriton | Cruzain Triton | NS1 function inh | NS1 inh valid | others
NC(Cc1c[nH]c2ccccc12)C(=O)NCc1ccccc1 (stereo unspecified) | x | x | u | 1
COC(=O)c1cc(NC(=O)c2cccc(C(F)(F)F)c2)c(=O)oc1C | x | x | -3% | x
Cc1ccc(C(C)C)c(OCC(=O)Nc2cccc(S(=O)(=O)NC3=NCCCCC3)c2)c1 | x | x | 8% | x
CC(=O)N1CC[n+]2c(-c3ccc(Cl)cc3)csc21 | -16% | u | 17% | x
Cc1nn(C)cc1/C=N\NC(=O)c1csc2c1CCCC2 | x | x | u | 2
Cc1cc(C)c(OCCN2C(=O)NC(C)(C)C2=O)c(Cl)c1 | 5% | -2% | u | -32
COc1cccc(NC(=S)N2CCc3cc(OC)c(OC)cc3C2COc2ccc3c(C)cc(=O)oc3c2)c1 (stereo unspecified) | 7% | -1% | 8.9µM* | 18
CN(C)CCN=Cc1c(O)n(-c2cccc3ccccc23)c(=O)[nH]c1=O | -10% | 7% | u | 7
CN(C)c1oc(/C=C/c2ccccc2)nc1C#N | u | u | -1% | x
CN1/C(=C/C(=O)CSc2ccccc2C(=O)O)C(C)(C)c2ccccc21 | x | x | 10% | x
CCOC(=O)c1cc2c(ccn2C)n1Cc1cc(C)ccc1C | -6% | -3% | 9% | x
Cc1[nH]n(-c2ncc(-c3ccccc3)s2)c(=O)c1C(c1ccc(Br)cc1)C(C#N)C#N (stereo unspecified) | 13µM* | u | 4.5µM* | -21
COC(=O)c1ccc(NC(=O)CN2CCN(c3cccc(Cl)c3)CC2)cc1 | -2% | -3% | -80% | x
CC(=O)Nc1c(C)ccc(S(N)(=O)=O)c1C | x | x | 2% | x
COC(=O)c1cc(N=Cc2c(O)c3ccccc3oc2=O)cc(C(=O)OC)c1 | x | x | 13% | x
COCCCn1c2nc3ccccc3nc2c2c(=O)n(Cc3ccc(Cl)cc3)cnc21 | u | -5% | -12% | x
COc1cccc(CNC(=O)c2ccc3c(c2)c(C)c(C)n3Cc2ccccc2)c1 | u | 1% | x | x
Cc1c(C(=O)c2ccc(Cl)c(Cl)c2)cnc2cc3c(cc12)OCO3 | -7% | -6% | 5% | x
CCOC(=O)/C=C1\NC(C)(C)Cc2cc(OC)c(O)cc21 | 10% | -4% | u | 20
COC(=O)[C@H]1C[C@@H]1[C@H](NC(=O)[C@H]1C[C@@H]1[C@H](NC(=O)OCc1ccccc1)c1ccccc1)c1ccccc1 | 0% | -3% | 10µM* | -5
Cc1ccc(C)c(S(=O)(=O)Nc2ccccc2C(=O)Nc2ccc(S(=O)(=O)Nc3ncccn3)cc2)c1 | u | -11% | 11µM* | 25
CCCCn1c(O)c(/C=C2\C=Nc3ccccc32)c(=O)[nH]c1=O | x | x | 5% | x
CC1(C)CC(=O)C(C=N)=C(O)C1 | -6% | 4% | 8% | x
CCOc1ccc(C2N(c3ccc(Cl)cc3)C(=O)C3CCCN32)cc1OC (stereo unspecified) | u | 0% | 7.9µM* | 36
COc1ccccc1-n1c(SCC(=O)NCc2ccc3c(c2)OCO3)nc2cc([N+](=O)[O-])ccc21 | u | -11% | 13µM* | 1
SMILES | Cruzain noTriton | Cruzain Triton | NS1 function inh | NS1 inh valid | others
CCOC(=O)c1sc2ccccc2c1S(=O)(=O)N1CCN(c2cccc(OC)c2)CC1 | -11% | -3% | x | x
COc1ccc([C@H]2[C@H](C(=O)C(C)(C)C)N3N=Cc4ccccc4C3[C@]23N=C(c2ccccc2)OC3=O)cc1OC (stereo partly specified) | 14% | -9% | 27% | x
C=CCn1c(SCC2=C(C(=O)OCC)C(C)NC(=O)N2)nnc1C1CCCCC1 (stereo unspecified) | -3% | 2% | 11µM* | -10 | PR8 titer=8
CCc1ccccc1NC(=O)CSc1nc(C)c(C)o1 | x | x | -25% | x
Cc1ccc(OCc2nnc(NC(=O)c3ccco3)s2)cc1 | -11% | -1% | -34% | x
COc1ccc(/C(C)=N/NC(=O)CNC(=O)c2ccco2)cc1 | x | x | -6% | x
Cn1cnnc1SCC(=O)N1N=C2/C(=C/c3ccco3)CCCC2C1c1ccco1 (stereo unspecified) | -2% | 1% | 3.5µM* | 2
Cc1cc2cc(CNC(=S)Nc3ccc(OC(F)(F)F)cc3)ccc2[nH]1 | u | -3% | u | 16
O=C(C1CC(c2ccc(F)cc2)=NO1)N1CCCc2ccccc21 (stereo unspecified) | 6% | 0% | -8% | x
COc1ccc2c(c1)CCc1c(C(=O)Nc3ccc(OC)cc3OC)noc1-2 | -5% | 0% | x | x
O=[N+]([O-])c1ccc(N2CCN(S(=O)(=O)c3ccccc3[N+](=O)[O-])CC2)cc1NCc1cccnc1 | u | -5% | 14µM* | 31
O=C(O)/C=C/c1nc(-c2ccccc2)n2ccccc12 | u | u | u | -1
C=C1C(=O)C=C[C@]2(C)C[C@@H]3OC(=O)[C@](C)(O)[C@H]3C[C@@H]12 | x | x | u | 0
Cc1oc(-c2cccs2)nc1CS(=O)CC(=O)NCCCOC(C)C (stereo unspecified) | -11% | 1% | 7% | x
CN1CCN(C2=Nc3ccccc3Oc3ccc(Cl)cc32)CC1 | -4% | -1% | u | -21 | PR8 titer=7.3*
CCS(=O)(=O)c1ccc2oc(Nc3ccccc3C)nc2c1 | 8% | 1% | -6% | x
CCOC(=O)N1CCN(C(=O)CC(=O)Nc2ccc3nc4n(c(=O)c3c2)CCCCC4)CC1 | 9% | 1% | -3% | x
COc1ccc(CNc2ccccc2)cc1Br | -9% | -6% | -3% | x
CC(=O)Nc1ccccc1NS(=O)(=O)c1cccc([N+](=O)[O-])c1 | x | x | 3% | x
Cc1ccc(OCc2nnc(SCC(=O)Nc3ccc(N4CCOCC4)cc3)o2)cc1 | x | x | 10% | x
COc1cc(C(c2c(C)n(C)n(-c3ccccc3)c2=O)c2c(C)n(C)n(-c3ccccc3)c2=O)cc(Br)c1O | x | x | 4% | x
Cc1cc(C)cc(N2C(=O)NC(=O)/C(=C\c3cccn3-c3ccc(Cl)cc3)C2=O)c1 | -24% | -5% | 1µM* | 0
CC1(C)Cc2c(sc(NC(=O)C(=O)NCCCN3CCOCC3)c2C#N)CO1 | x | x | 7% | x
Cc1c(C(=O)Nc2cccc(Cl)c2)oc2ccc(S(=O)(=O)N3CCC4(CC3)OCCO4)cc12 | 3% | -2% | 11µM* | -19
CC(=O)C1=C(C)NC(SCC(=O)c2ccc(Cl)c(Cl)c2)=C(C#N)C1c1ccco1 (stereo unspecified) | u | -20% | u | x
O=C(C1CCC(CNS(=O)(=O)c2cccs2)CC1)N1CCN(c2ccc(F)cc2)CC1 (stereo unspecified) | x | x | -11% | x

High-throughput results from PubChem BioAssay.
